99 compounds from PubChem BioAssay AID1628 (Sanford-Burnham Center for Chemical Genomics, 2009) can be followed below.

Screen size: about 190,000 compounds; about 930 (0.49%) were called active. The list shows a part of the results. Entries with a potency or affinity are not part of this list. A number with no mark means an inactive call.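 How the source made its calls: active means z-score of insulin promoter reporter brightness in nuclei below -3 at 5 µM, with at least 500 cells counted; inconclusive means wells with under 500 cells, flagged as toxic or sparse; inactive means the rest.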

The test is described as follows: decrease of insulin promoter-GFP reporter – imaging, high-content screening, mouse beta cells (AID 1628). To be noted: MIN6 insulin promoter GFP reporter, at 5 µM, stronger effect = lower value.
Regarding `COc1ccc2c(=O)c(-c3ccccc3)coc2c1`, the z-score is -0.45.

Consider `COC1OC(CO)C(O)C(O)C1O` (centres undefined), for which the z-score is -0.58.

As for `CCCCN1C(=O)C2(NNc3ccccc3O2)c2ccccc21` (centres undefined), the z-score is 4.38.

For `O=C1CCCC(O)=C1C=NCCc1ccccc1`, the z-score was 3.02.

`Cc1cccc(-n2nnc(C(=O)NCc3ccccc3Cl)c2N)c1`: the z-score is 1.52.

Turning to `CCOCCCNC(=O)c1ccc(N2CCCC2)c(NS(=O)(=O)c2ccc(C)cc2)c1`, the z-score was 3.4.

As to `O=c1[nH]c(/C(Cl)=C/c2cccc(F)c2)nc2cc(C(F)(F)F)ccc12`, the z-score is -4.9 (active).

As to `CCCCc1nnc(NC(=O)CSc2nc(O)c(Cc3ccccc3)c(=O)[nH]2)s1`, the z-score is 2.27.

`CCOc1ccc(CN(Cc2ccco2)C(c2cccs2)c2nnnn2C(C)(C)C)cc1` (centres undefined): the z-score was -3.47 (active).

Regarding `Cc1cccc(-c2nnc3sc(-c4ccccc4C)nn23)c1`, the z-score is -3.32 (active).

`c1cncc(-c2nn[nH]n2)c1`: the z-score was -1.32.

On to `Cc1ccccc1NC(=O)c1cc(C(=O)c2cc(Cl)ccc2O)cn(-c2ccccc2C)c1=O`, for which the z-score is -3.14 (active).

As to `CCc1c(C)nc2ncnn2c1N1CCC(C(=O)NCc2cccc(OC)c2)CC1`, the z-score was -5.78 (active).

On to `COc1ccc(OC)c(C2=NOC(C(=O)NCC3CCCO3)C2)c1` (centres undefined), for which the z-score is 3.67.

Take `CCCNC(=O)Cn1c(-c2ccc(F)cc2)cc(C(=O)OCC)c1C`: the z-score was 0.89.

Consider `COc1cccc(/C=N/n2c(=O)[nH]c3ccccc32)c1OC`, for which the z-score is -4.61 (active).

For the compound `Cc1ccc(C(=O)NN2C(=O)/C(=C/c3cn(C)c4ccccc34)SC2=S)cc1`, the z-score is 4.98.

With `COc1ccc(C2C(=O)c3ccccc3C2=O)cc1OC`, the z-score was 3.02.

For `COc1ccc(C2/C=C\CN(S(=O)(=O)c3cccc4cccnc34)CC(=O)N2Cc2ccc(F)cc2)cc1` (centres undefined), the z-score is 7.49.

Take `CCCCc1c(C)nn(-c2nnc3c4ccccc4n(CC)c3n2)c1C`: the z-score was -3.04 (active).

On to `Cc1cc(C(=O)COc2ccc(-c3nnco3)cc2)c(C)n1Cc1ccccc1`, for which the z-score was -4.66 (active).

Regarding `CCc1c(C(=O)Nc2ccncc2)csc1C`, the z-score was -4.62 (active).

In the case of `Cn1c(=O)[nH]c(=O)c2c1nc(N1CCCCC1)n2CCCSc1nc2ccccc2s1`, the z-score was 0.01.

As for `COC(=O)c1[nH]c2ccc(F)cc2c1NC(=O)CCN1CCN(Cc2ccc3c(c2)OCO3)CC1`, the z-score is -3.4 (active).

For the compound `O=C(Cn1ncn2c(cc3ccccc32)c1=O)NCc1ccco1`, the z-score was 3.78.

For `CCCCCCN1C=CC(=C/C=C(\C#N)C(=O)OCC)C=C1`, the z-score was 16.6.

Take `Cc1ccc(-c2csc(=Nc3cccnc3)n2CCCn2ccnc2)cc1C`: the z-score is -3.01 (active).

For the compound `O=C(O)C1CCN(C(=O)OCc2ccccc2)CC1`, the z-score is -4.9 (active).

Regarding `CC(C)(C)c1cc(C(=O)NCc2cccnc2)ccn1`, the z-score is 4.34.

With `COC(=O)c1[nH]c2cccc(Cl)c2c1NC(=O)CN(C)C1CCCCC1`, the z-score was 3.5.

For `CN1CC=C2C(C#N)=C(N)C(C#N)(C#N)[C@H](c3cccc(Cl)c3)C2C1` (some centres undefined), the z-score is 15.9.

Turning to `O=C(Cn1cnc2c(cnn2-c2ccc(F)cc2)c1=O)N1CCCc2ccccc21`, the z-score is 1.13.

Take `CCS(=O)(=O)N1Cc2ccccc2CC1C(=O)OCC(=O)Nc1ccc(C)cc1` (centres undefined): the z-score was 5.05.

On to `CCc1cc(C(=O)Cc2cnn(-c3ccccc3)c2)c(O)cc1O`, for which the z-score was 0.58.

As to `CC(C)(CO)C(O)C(=O)NCCC#N` (centres undefined), the z-score was -1.31.

In the case of `C=CCN1C(=O)c2cccc3c(N4CCCCC4)ccc(c23)C1=O`, the z-score was 5.61.

As for `O=C(CSc1ncn[nH]1)NCc1ccccc1`, the z-score is 5.42.

In the case of `CCN1C(=O)/C(=C/C=C2\N(CC)c3cc(S(=O)(=O)N(C)C)ccc3N2c2ccccc2)SC1=S`, the z-score is 13.2.

Consider `Cc1cc(NC(=S)N(Cc2ccc(Br)cc2)Cc2ccc(C(=O)O)cc2)ccc1Cl`, for which the z-score was 3.8.

With `CCOc1ccc(NC(=S)N2CCC(N(C)CC3CCCO3)CC2)cc1` (centres undefined), the z-score is 3.59.

As to `O=[N+]([O-])c1ccc(N2N=C(c3ccco3)CC2c2ccccc2)cc1` (centres undefined), the z-score is 3.05.

For the compound `COc1cc(OC)cc(-c2cc3nc4c(c(N5CCN(c6ncccn6)CC5)n3n2)CCCC4)c1`, the z-score was -3.61 (active).

Regarding `O=C(C1=C[C@H](C2CC2)C[C@H](OCCCCO)O1)N1CCN(Cc2ccccc2)CC1`, the z-score is 3.72.

In the case of `COc1ccccc1Nc1nc(Cl)c(C=O)s1`, the z-score is 3.19.

Consider `O=C(/C=C/c1ccc(N2CCC(c3ccccc3)=N2)cc1)c1ccccc1`, for which the z-score was 17.2.

On to `CCCCN1C(=O)/C(=C/C=C2\Oc3ccccc3N2CC)SC1=S`, for which the z-score was 16.7.

For the compound `Nc1ccc(-c2nc3nc(N)nc(N)c3nc2-c2ccc(N)cc2)cc1`, the z-score was 4.9.

Take `CN(C)c1ccc(/C=C2\N=C(c3ccc(Cl)c([N+](=O)[O-])c3)NC2=O)cc1`: the z-score was 4.65.

As for `CCOC(=O)c1c(C)c(C(=O)NC2CCCCC2)c(C)n1CC`, the z-score is -3.91 (active).

For the compound `CCN(CC)CCCOC(=O)C(c1ccccc1)c1ccccc1`, the z-score is 0.01.

For the compound `COc1cc(OC)c2c(-c3ccccc3)cc(=O)oc2c1`, the z-score is -1.04.

As for `O=C(Nc1nc2ccccc2n1CCN1CCOCC1)c1ccc(COc2ccccc2Br)o1`, the z-score is -3.48 (active).

Regarding `COC(=O)c1cc2c(-c3ccccc3)cc3ccccn3c-2c1C(=O)OC`, the z-score is 3.3.

Turning to `c1ccc2c3c([nH]c2c1)C1(CCCCC1)NCC3`, the z-score is -0.6.

`Cc1ccc(C2(C(F)(F)F)N=C3Sc4cc(C)ccc4N3C(=O)N2)cc1` (centres undefined): the z-score was 3.48.

In the case of `CCN(Cc1ccccc1)C(c1cccs1)c1nnnn1C1CCCCC1` (centres undefined), the z-score was -3 (active).

In the case of `CCn1c(SCC(=O)Nc2cc(C)on2)nc2c(c1=O)SC(C)C2` (centres undefined), the z-score is -3.41 (active).

With `COc1ccc(Cl)cc1NC(=O)c1c(-c2ccccc2)noc1C`, the z-score was 18.

For `COc1ccc2c(c1OC)C(=O)OC2`, the z-score is 0.33.

On to `CCCN1C(=O)S/C(=C\c2ccc(N3CCOCC3)o2)C1=O`, for which the z-score was 9.56.

As for `Cc1ccc(S(=O)(=O)N(C)c2ccc(C(=O)N3CCCCC3)cc2)cc1`, the z-score is -5.08 (active).

Turning to `Cc1ccc(-c2noc(CSc3nnnn3-c3ccccc3)n2)cc1`, the z-score is 2.35.

In the case of `O=C(CCNS(=O)(=O)c1ccc(Cl)cc1)NCc1cccs1`, the z-score was 1.64.

As for `Cc1cc(-c2cccs2)c2c(N)c(C(=O)c3ccc4c(c3)OCO4)sc2n1`, the z-score is 4.7.

Turning to `CC(C)(CNS(=O)(=O)c1ccc(Cl)cc1)N1CCCCC1`, the z-score was 3.62.

On to `COc1ccc(-c2ccc3c(N)c(C(=O)c4cccc(OC)c4)sc3n2)cc1`, for which the z-score was 4.07.

As for `COc1ccc(Nc2ncnc3c2cnn3Cc2ccccc2)cc1OC`, the z-score was -4.71 (active).

`COc1cc(C(=O)N/N=C(\c2ccccc2)c2ccccn2)cc(OC)c1OC`: the z-score was -3.93 (active).

Regarding `CCCC1CC(=O)OC1(C)C(=O)CSc1n[nH]c(-c2ccccc2)n1` (centres undefined), the z-score is -5.89 (active).

For the compound `CCOC(=O)c1cnc(-n2nc(C)cc2C)nc1NCc1ccccc1`, the z-score is -3.75 (active).

`S=C(Nc1ccccc1Cl)N(CCCN1CCOCC1)Cc1ccco1`: the z-score is -4.9 (active).

For the compound `N#C/C(=C\c1ccc(-c2ccc(C(=O)O)cc2)o1)c1nc2ccccc2[nH]1`, the z-score was 6.2.

For the compound `COC(=O)c1ccc(Cl)c(-c2ccc(/C=N/NC(=O)Nc3ccccc3)o2)c1`, the z-score was -3.3 (active).

Turning to `CCC(C)NS(=O)(=O)c1ccc(OCC(=O)N2CCC(C)CC2)cc1` (centres undefined), the z-score is 0.84.

For the compound `Cc1cccc(-c2ncc(CN3CCCC(CO)(Cc4ccccc4C)C3)cn2)c1` (centres undefined), the z-score is 3.13.

Consider `CCN1CC=C2C(C#N)=C(N)C(C#N)(C#N)C(CCc3ccccc3)C2C1` (centres undefined), for which the z-score is 13.8.

In the case of `Cc1ccc(SCc2cc(-c3ccc(Cl)cc3)no2)cc1`, the z-score was 3.09.

For the compound `O=C(Oc1ccc2ccccc2c1)c1ccco1`, the z-score was -0.59.

Take `CC(C)OC(=O)c1c2c(n3ccccc13)C(=O)c1ccccc1C2=O`: the z-score was 11.7.

Take `Cc1ccc(-c2cn3cccnc3n2)cc1`: the z-score was 2.84.

With `Cc1cccc(C2C3=C(Nc4[nH]n(-c5ccccc5)c(=O)c42)c2ccccc2C3=O)c1` (centres undefined), the z-score is -4.1 (active).

As for `CC1CN(C(=O)CCn2c(=O)oc3ccccc32)CC(C)O1` (centres undefined), the z-score is 8.04.

On to `Cc1ccc(NC(=O)/C=C/c2ccc([N+](=O)[O-])s2)cc1`, for which the z-score is 16.6.

For the compound `Cc1cccc2cc(CN(Cc3cccs3)C(c3nnnn3C3CCCC3)C(C)C)c(=O)[nH]c12` (centres undefined), the z-score is -4.88 (active).

As for `CCC(c1nnnn1C1CCCC1)N(Cc1cccs1)Cc1cc2cc(C)ccc2[nH]c1=O` (centres undefined), the z-score was -3.35 (active).

Turning to `CCOC(=O)c1cc2c(ccn2C)n1CC(=O)N1CCC(Cc2ccccc2)CC1`, the z-score was -3.62 (active).

`O=S1(=O)N=C(N(CCO)/N=C/c2ccncc2)c2ccccc21`: the z-score was 2.42.

For the compound `O=C(NCc1cccnc1)c1ccc(CN2CCc3ccccc3C2)cc1`, the z-score is 0.66.

With `Cc1ccc(NC(=O)/C=C/c2ccc([N+](=O)[O-])s2)c(C)c1`, the z-score is 13.3.

As to `CC1(C)c2ccccc2N2CC(=O)NC21/C=C/c1ccco1` (centres undefined), the z-score was 3.29.

`c1ccc(CNc2cnccn2)cc1`: the z-score was 1.28.

Consider `O=C(c1ccc2c(c1)OCO2)N1CCCC1`, for which the z-score was 8.93.

Take `CCOC(=O)c1ccc2c(c1)nc(C1CCN(S(=O)(=O)c3cccs3)CC1)n2CC`: the z-score was -4.13 (active).

On to `CC1CCCC(C)N1C(=O)CSc1nnc(-c2cccs2)o1` (centres undefined), for which the z-score is 3.46.

For `Cc1sc2ncnc(N3CCCCC3C)c2c1C` (centres undefined), the z-score is -4.4 (active).

As for `Oc1ccc(Cl)cc1C1=Nc2ccccc2N=C(c2ccco2)C1`, the z-score is 4.34.

Regarding `CCN(C(=O)COC(=O)c1cccnc1Nc1cccc(C(F)(F)F)c1)C1CCS(=O)(=O)C1` (centres undefined), the z-score was -4.37 (active).

In the case of `O=C(CN1CCOCC1)Nc1nc(-c2ccc3c(c2)CCN3S(=O)(=O)c2ccccc2)cs1`, the z-score was -3.24 (active).

With `c1cc2c3c(cccc3c1)NC1(CCCCCC1)N2`, the z-score was -4.13 (active).
